# Source: PubChem BioAssay AID504895 (National Center for Advancing Translational Sciences (NCATS), 2011)
# Results filed as inconclusive are left out. Activity calls are given as the source filed them. Calls follow the shape of the dose curve; as a rule, active = well fitted curve in the direction sought with a large enough effect; inconclusive = small, poorly fitted or top-dose-only effect, or another doubt; inactive = no such curve, though single readings can be large or run the other way.
# Target: Protein phosphatase EYA2 (Homo sapiens) (UniProt O00167)
# Assay: Inhibitors of Eya2ED: Hit Confirmation in Primary Screen
# Settings: Recombinant Eya2ED, OMFP fluorescence phosphatase assay; series mostly up to 76.9 µM
# From the text: The Eya proteins (Eya1-4) were originally identified as essential co-activators of the Six1 transcription factor. […] Knockdown of Six1 decreases cancer cell proliferation and metastases in several different cancer models. […] A fluorescence-based HTS assay has been perfomed against the Molecular Libraries Small Molecule Repository (MLSMR) and has the AID 488837 in this database. After completion of the primary screen, hits were re-ordered and tested again in the primary screen in a 12 point titration. NIH Chemical Genomics Center [NCGC] NIH Molecular Libraries Probe Centers Network [MLPCN] MLPCN Grant: DA030559-01 Assay Submitter (PI): Rui Zhao, University of Colorado, Denver
# The Eya2 enzyme was kindly provided by the laboratory of Dr. Rui Zhao. The 3-O-methyl-fluorescein phosphate (OMFP) substrate and all buffer reagents were purchased from Sigma Aldrich. qHTS Assay Setup: 1. Buffer- 50 mM HEPES pH 7.5, 50 mM NaCl, 5 uM MgCl2, 0.05% BSA, 1 mM DTT. 2. OMFP Stock- 10 mM solution prepared in 100% DMSO and stored in single use aliquots at -20C. Assay Procedure- 1. Dispense 1.5 ul per well of Eya2 at 0.2 uM in black medium binding 1536 well Greiner plate 2. Transfer 23 nl of compound and control compound (EGTA) to plate 3. Incubate at ambient for 10 minutes 4. Dispense 1.5 ul per well of OMFP at 50 uM 5. Incubate at ambient for 10 minutes 6. Read on ViewLux using Excitation = 485 nm, Emission = 525 nm
# Chain of Protein phosphatase EYA2 (Homo sapiens) (O00167 whole entry, looked up): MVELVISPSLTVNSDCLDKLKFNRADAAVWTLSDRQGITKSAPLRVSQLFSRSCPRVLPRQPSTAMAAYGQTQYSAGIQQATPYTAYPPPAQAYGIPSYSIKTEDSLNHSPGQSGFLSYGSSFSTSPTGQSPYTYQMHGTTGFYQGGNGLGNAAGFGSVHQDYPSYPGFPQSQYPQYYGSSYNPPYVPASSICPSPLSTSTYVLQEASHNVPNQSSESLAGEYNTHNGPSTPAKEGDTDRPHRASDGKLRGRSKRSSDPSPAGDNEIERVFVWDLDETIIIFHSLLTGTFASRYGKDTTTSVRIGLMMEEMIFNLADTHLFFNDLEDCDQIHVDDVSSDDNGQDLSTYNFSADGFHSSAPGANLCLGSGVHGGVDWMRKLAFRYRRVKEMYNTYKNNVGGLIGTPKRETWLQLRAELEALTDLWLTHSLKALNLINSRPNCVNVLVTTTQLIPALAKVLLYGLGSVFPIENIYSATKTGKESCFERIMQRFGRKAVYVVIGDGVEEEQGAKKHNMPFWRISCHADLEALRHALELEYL
row,Structure (SMILES),outcome
1,Cn1c(O)c(/C=N/NC(=O)c2ccncc2)c(=O)n(C)c1=S,inactive
2,O=c1[nH]c(=O)n(C2CCCCC2)c(O)c1C1NCCc2ccccc21 (stereo not given),inactive
3,CCOC(=O)c1ccc(N=C(CC)c2c(O)n(C)c(=O)n(C)c2=O)cc1,inactive
4,O=C(O)C1C2CCC(O2)C1C(=O)Nc1cccc(Br)c1 (stereo not given),inactive
5,O=[N+]([O-])c1ccc(N2CCCC2)c2ccncc12,inactive
